PubChem BioAssay (NCATS)
Activity calls are given as the source filed them. Calls come from the whole dose curve; as a rule, active = well fitted curve in the direction sought with a large enough effect; inconclusive = small, poorly fitted or top-dose-only effect, or another doubt; inactive = no such curve, though single readings can be large; an effect the other way counts as inactive or inconclusive.

Legend:
[1] = target: Alpha-galactosidase (Coffea arabica) (UniProt Q42656); test: Counterscreen for Glucocerebrosidase Inhibitors: qHTS Assay for Coffee Bean alpha-Galactosidase at pH 4.5 (AID 957); note: series mostly up to about 77 µM
Outline: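 Enzyme is added first (2 nM final), then compounds titrated from 0.7 nM to 77 uM, then 80 uM 4-methylumbelliferyl alpha-D-galactopyranoside; after 20 min at room temperature a pH 10 NaOH/glycine stop precedes fluorescence reading at 365/440 nm.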

[2] = target: Alpha-galactosidase (Coffea arabica) (UniProt Q42656); test: Counterscreen for Glucocerebrosidase Inhibitors: qHTS Assay for Coffee Bean alpha-Galactosidase at pH 5.9 (AID 998)
Outline: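 Fluorogenic 4-MU substrate hydrolysis, 80 uM substrate and 2 nM coffee bean alpha-galactosidase, pH 5.9 citrate buffer, 20 min at room temperature, then NaOH/glycine stop. Titration 0.7 nM–77 uM, normalized to no-enzyme and enzyme controls, AC50 via Hill equation.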

Sequence of Alpha-galactosidase (Coffea arabica) (Q42656 whole entry, looked up): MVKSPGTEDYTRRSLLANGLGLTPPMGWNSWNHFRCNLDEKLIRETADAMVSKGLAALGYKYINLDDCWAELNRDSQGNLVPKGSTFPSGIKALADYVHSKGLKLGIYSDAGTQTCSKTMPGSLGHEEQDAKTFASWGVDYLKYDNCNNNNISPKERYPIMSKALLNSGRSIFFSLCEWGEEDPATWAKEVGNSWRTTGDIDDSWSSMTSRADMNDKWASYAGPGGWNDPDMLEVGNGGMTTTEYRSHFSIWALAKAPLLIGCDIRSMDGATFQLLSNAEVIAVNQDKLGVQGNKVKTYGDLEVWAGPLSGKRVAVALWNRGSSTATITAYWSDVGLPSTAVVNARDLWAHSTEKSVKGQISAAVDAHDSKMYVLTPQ

| SMILES | outcome [1] | outcome [2] |
| --- | --- | --- |
| CC(=O)O[C@@H]1C[C@]2(C)[C@H](C[C@@H](O)[C@H]3[C@@]4(C)CC[C@@H](O)[C@@H](C)[C@@H]4CC[C@@]32C)/C1=C(\CCC=C(C)C)C(=O)O | inactive | inactive |
| CCOC(=O)[C@@]12C[C@@H]1/C(=N/O)c1ccccc1O2 | inactive | inactive |
| NC(=S)c1ccc[n+]([C@@H]2O[C@@H](COP(=O)([O-])OP(=O)(O)OC[C@@H]3O[C@@H](n4cnc5c(N)ncnc54)[C@@H](OP(=O)(O)O)[C@H]3O)[C@@H](O)[C@H]2O)c1 | inactive | inactive |
| CCCN(CCC)C(=O)[C@@H](CCC(=O)O)NC(=O)c1ccccc1 | inactive | inactive |
| C[C@@H]1C(=O)N(C)C(=O)c2nc[nH]c21 | inactive | inactive |
| COc1ccc(CCNC[C@H](O)c2ccc(O)cc2)cc1OC | inactive | inactive |
| NS(=O)(=O)c1cc2c(cc1Cl)N[C@@H]([C@@H]1C[C@@H]3C=C[C@H]1C3)NS2(=O)=O | inactive | inactive |
| C[C@@H](CN(C)C)CN1c2ccccc2CCc2ccccc21 | inactive | inactive |
| CC#CCOC(=O)c1c(C)nc2sc3c(c2c1N)CC[C@@H](O)C3 | inactive | inactive |
| C[C@@H](C(=O)O)c1cccc(C(=O)c2ccccc2)c1 | inactive | inactive |
| O=C(O)[C@H]1CCCN(CCC=C(c2ccccc2)c2ccccc2)C1 | inactive | inactive |
| CN1CC[C@@]2(CCN3CCc4c(oc5ccccc45)[C@@H]3C2)N(C)C1=O | inactive | inactive |
| COC(=O)C1=C(C)NC(C)=C([N+](=O)[O-])[C@H]1c1ccccc1C(F)(F)F | inactive | inactive |
| COc1ccccc1OC[C@H](O)CN1CCN(CC(=O)Nc2c(C)cccc2C)CC1 | inactive | inactive |
| COC(=O)c1c(-c2cc(OC)c(OC)c(OC)c2)c2ccnc(OCc3ncccn3)c2c(=O)n1Cc1ccnc(C)c1 | inactive | inactive |
| C[C@@H]1CCN=C(N)S1 | inactive | inactive |
| c1ccc2c(c1)CCC[C@H]2C1=NCCN1 | inactive | inactive |
| O=C1CC[C@H](N2C(=O)c3ccccc3C2=O)C(=O)N1 | inactive | inactive |
| C[C@@H](/C=C\c1cccc(Oc2ccc(F)cc2)c1)N(O)C(N)=O | inactive | inactive |
| C#C[C@H](N)CCC(=O)O | inactive | inactive |
| CSc1nc(N)c2ncn([C@@H]3O[C@@H](COP(=O)(O)OP(=O)(O)O)[C@@H](O)[C@H]3O)c2n1 | inactive | inactive |
| NC[C@H](O)C1CCCCCCC1 | inactive | inactive |
| NCCCCNS(=O)(=O)c1cccc2c(Cl)cccc12 | inactive | inactive |
| NC(=O)C1=CN([C@@H]2O[C@@H](COP(=O)(O)OP(=O)(O)OC[C@@H]3O[C@H](n4cnc5c(N)ncnc54)[C@@H](OP(=O)(O)O)[C@@H]3O)[C@H](O)[C@@H]2O)C=CC1 | inactive | inactive |
| CNc1ncnc2c1ncn2[C@@H]1O[C@@H](CO)[C@H](O)[C@@H]1O | inactive | inactive |
| O=C(/C=C\c1ccc(O)cc1)c1ccc(O)cc1O | inactive | inactive |
| C[C@@]12C(=O)OC(=O)[C@@]1(C)[C@H]1CC[C@@H]2O1 | inactive | inactive |

| SMILES | outcome [1] | outcome [2] |
| --- | --- | --- |
| CC(C)(C)NC[C@H](O)c1cc(O)cc(O)c1 | inactive | inactive |
| CC(C)(Oc1ccc([C@@H]2CC2(Cl)Cl)cc1)C(=O)O | inactive | inactive |
| C[C@@](N)(C(=O)O)c1ccc(C(=O)O)cc1 | inactive | inactive |
| O[C@@](CCN1CCCCC1)(c1ccccc1)C1CCCCC1 | inactive | inactive |
| CN[C@]1(C)[C@@H]2CC[C@@H](C2)C1(C)C | inactive | inactive |
| S=C(S)O[C@@H]1C[C@@H]2C[C@H]1[C@@H]1CCC[C@H]21 | inactive | inactive |
| Nc1c2c(nc3ccccc13)CCC[C@H]2O | inactive | inactive |
| Cc1cn([C@H]2C[C@H](N=[N+]=[N-])[C@H](CO)O2)c(=O)[nH]c1=O | inactive | inactive |
| CCCCCCCCCC(=O)N[C@@H](CN1CCOCC1)[C@@H](O)c1ccccc1 | inactive | inactive |
| CC(C)(C)NC[C@H](O)COc1cccc2[nH]c(=O)[nH]c12 | inactive | inactive |
| C[C@@H]1CNCCN1S(=O)(=O)c1cccc2cnccc12 | inactive | inactive |
| Nc1ccc(CCNc2ncnc3c2ncn3[C@@H]2O[C@@H](CO)[C@H](O)[C@@H]2O)cc1 | inactive | inactive |
| N[C@H](CCCC(=O)O)C(=O)O | inactive | inactive |
| N.N.N.N.N.N.N.N.N.N.N.N.N.N.O.O.[Ru].[Ru].[Ru] | inactive | inactive |
| Cc1ccc(OC[C@H](O)[C@H](C)NC(C)C)c2c1CCC2 | inactive | inactive |
| CC(C)NC[C@H](O)c1cc(O)cc(O)c1 | inactive | inactive |
| O=C(O)[C@H]1C[C@H](C(=O)O)N1 | inactive | inactive |
| Oc1cc(O)cc(/C=C\c2ccc(O)c(O)c2)c1 | inactive | inactive |
| C[C@H](NCCc1ccc(O)cc1)[C@@H](O)c1ccc(O)cc1 | inactive | inactive |
| O=C(NC[C@H]1CCCCN1)c1cc(OCC(F)(F)F)ccc1OCC(F)(F)F | inactive | inactive |
| C[C@@H](Cc1ccccc1)Nc1ncnc2c1ncn2[C@@H]1O[C@@H](CO)[C@H](O)[C@@H]1O | inactive | inactive |
| C=C(C)[C@@H]1CC=C(C(=O)O)CC1 | inactive | inactive |
| C=CCN1CCc2cc(O)c(O)cc2[C@H](c2ccccc2)C1 | inactive | inactive |
| CO/N=C(\C(=O)N[C@@H]1C(=O)N2C(C(=O)O)=C(CSc3nc(=O)c(O)nn3C)CS[C@@H]12)c1csc(N)n1 | inactive | inactive |
| COc1ccc(CCN(C)CCC[C@@](C#N)(c2ccc(OC)c(OC)c2)C(C)C)cc1OC | inactive | inactive |
| CCCCC/C=C\C[C@H](O)/C=C\c1cccc(C[C@H](O)CCCCO)n1 | inactive | inactive |
| COC(=O)[C@H]1[C@H]2C[C@H]3c4[nH]c5ccccc5c4CCN3C[C@@H]2CC[C@@H]1O | inactive | inactive |

| SMILES | outcome [1] | outcome [2] |
| --- | --- | --- |
| CC(=O)N[C@@H](C(=O)O)C(C)(C)SN=O | inactive | inactive |
| O=C(O)[C@H]1CCCNC1 | inactive | inactive |
| CN1[C@@H]2CC[C@H]1CC(OC(=O)[C@@H](CO)c1ccccc1)C2 (stereo partly drawn) | inactive | inactive |
| CCCC[S@@](=N)(=O)CC[C@@H](N)C(=O)O | inactive | inactive |
| O=C(O)[C@H]1CN(CCCP(=O)(O)O)CCN1 | inactive | inactive |
| O=C(c1ccccc1)c1ccc2n1CC[C@H]2C(=O)O | inactive | inactive |
| CO[C@]1(C2=NCCN2)COc2ccccc2O1 | inactive | inactive |
| C#C[C@]1(O)CC[C@H]2[C@H]3CCC4=Cc5oncc5C[C@]4(C)[C@@H]3CC[C@]21C | inactive | inactive |
| CO[C@]1(NC(=O)CSCC#N)C(=O)N2C(C(=O)O)=C(CSc3nnnn3C)CS[C@H]21 | inactive | inactive |
| O=C1NC(O)=NC1(c1ccccc1)c1ccccc1 | inactive | inactive |
| C=C[C@H](N)CCC(=O)O | inactive | inactive |
| CC1=C(C(=O)O)N2C(=O)[C@@H](NC(=O)[C@@H](N)C3=CCC=CC3)[C@@H]2SC1 | inactive | inactive |
| O=C(NCCNC[C@@H](O)COc1ccc(O)cc1)N1CCOCC1 | inactive | inactive |
| CCN(Cc1ccncc1)C(=O)[C@@H](CO)c1ccccc1 | inactive | inactive |
| CC(C)C[C@H](NC(=O)[C@@H](O)[C@@H](N)Cc1ccccc1)C(=O)O | inactive | inactive |
| CNCC[C@H](Oc1ccccc1OC)c1ccccc1 | inactive | inactive |
| COc1ccccc1N1CCN(C[C@@H](O)COc2cccc3ccccc23)CC1 | inactive | inactive |
| CC(C)[C@H]1C(=O)C(C(N)=O)=C(O)[C@]2(O)C(=O)C3=C(O)c4c(O)ccc(N(C)C)c4C[C@H]3C[C@@H]12 | inactive | inactive |
| C[C@@H]1O[C@@H](n2cc(F)c(=O)[nH]c2=O)[C@H](O)[C@@H]1O | inactive | inactive |
| C[C@H]1CN(S(=O)(=O)c2cccc3cnccc23)CCN1 | inactive | inactive |
| NC[C@@H]1O[C@@H](O[C@H]2[C@@H](O)[C@H](O[C@@H]3[C@H](O)[C@H](N)C[C@H](N)[C@H]3O[C@@H]3O[C@@H](CO)[C@H](O)[C@H](O)[C@@H]3N)O[C@H]2CO)[C@H](N)[C@H](O)[C@@H]1O | inactive | inactive |
| C[C@H](N=C(NC#N)Nc1ccncc1)C(C)(C)C | inactive | inactive |
| CN1C[C@@H](C(=O)N[C@]2(C)O[C@]3(O)[C@H]4CCCN4C(=O)[C@H](Cc4ccccc4)N3C2=O)C[C@H]2c3cccc4[nH]cc(c34)C[C@@H]21 | inactive | inactive |
| C[C@]12CC3CC(N)(C1)C[C@@](C)(C3)C2 | inactive | inactive |
| NCCC[C@@](N)(C(=O)O)C(F)F | inactive | inactive |
